Measurements from PubChem BioAssay.
Several values for one entry are separate records, joined by “and”; a condition that tells them apart may be missing. Equal values may be shown once. Records with an inconclusive call do not appear. For part of these data: Entries with a potency or affinity are not part of this list. Activity calls are given as the source filed them. Unless noted, no rule for the calls is given here.

Key:
[1] = polyglutamine-triggered caspase-3 activation inhibitors, cell-based (AID 1583); settings: polyglutamine-induced caspase-3 activation, cell assay; stronger effect = higher value;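 tested at 10 µM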
[2] = suppressors of polyQ aggregation in yeast, 75Q-TubU reporter (AID 1593); settings: Yeast 75Q polyglutamine aggregation reporter
[3] = rescue of polyQ-huntingtin neuronal dysfunction in worms, whole organism, C. elegans mechanosensory neurons, N-terminal huntingtin (AID 1599); settings: touch response, stronger effect = higher value
[4] = inhibitors of mitochondrial cytochrome c release, biochemical, purified mitochondria (AID 1603); settings: stronger effect = lower value;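 also: mouse liver mitochondria challenged with calcium chloride; signal normalized to the plate average as 100%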
[5] = inhibitors of polyQ protein aggregation (AID 1604); settings: polyglutamine-induced protein aggregation inhibition assay; stronger effect = higher value; tested at 2.5 µM
[6] = enhancers of glutamate uptake in motor neurons, MN-1 cell line (AID 1612); settings: MN-1 motor neuron cells, stronger effect = higher value;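 also: tested at 1 µM final; 0% = mean of DMSO vehicle wells on each plate; positive means more glutamate uptake than control and negative means less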
[7] = suppressors of polyglutamine aggregation in yeast, 75Q-TubH (AID 1616); settings: S. cerevisiae 75Q-TubH polyglutamine aggregation suppression; stronger effect = higher value
[8] = circadian clock period modulators, cell-based, LOPAC library, luminescence reporter (AID 2774); settings: circadian reporter cells, at 7 µM, actives lie on both sides;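 also: values are relative to mean of DMSO wells on each plate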
[9] = test system: Hepatitis C virus NS3 helicase; test: HCV NS3 helicase inhibitors, primary screen, biochemical, fluorescence polarization, LOPAC1280 library (AID 687035; in the data active = inhibition above about 37%); settings: Purified HCV NS3 helicase, Cy5-dT15 ssDNA binding fluorescence polarization; stronger effect = higher value; concentration not given here
[10] = Cy5 fluorescence quenching or enhancement artefacts, artefact control for HCV NS3 helicase inhibitor project, biochemical, LOPAC1280 (AID 687037); settings: Cy5-DNA-NS3h complex fluorescence interference counterscreen
[11] = phospholipid biosynthesis inhibitors in animal cells, primary screen, cell-based, LOPAC library, screen 4 (AID 1347384); settings: phospholipid biosynthesis inhibition screen, at 10 µM
[12] = test system: Aerobactin synthetase IucA (Klebsiella pneumoniae); test: IucA aerobactin synthetase inhibitors, biochemical, Tocris library, absorbance (AID 1345561); settings: purified IucA enzyme assay, absorbance (OD) read-out; stronger effect = lower value;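 tested at 8 µM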;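 also: 100% = enzyme without compound and 0% = no enzyme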
[13] = growth inhibition of DIPG glioma cells, dose response, cell-based, JHH-DIPG-1, MIPE4.0, CellTiter-Glo, qHTS (AID 1347062; cut-off not given, nearly all actives have AC50 up to about 27 µM); settings: JHH-DIPG-1 viability, CellTiter-Glo ATP luminescence
F380Y = test: modulators of BK channel variants, profiling panel, selectivity assay, cell-based, U2OS BacMam, thallium flux, beta subunits (AID 1259406;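 active = thallium flux through the channel raised or lowered by more than 3 SD from vehicle-only wells, actives on both sides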;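 also: initial slope of Thallos dye fluorescence rise after thallium is added; log ratio against the mean of 0.3% DMSO vehicle wells on the same plate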); settings: at 30 µM
F380Y/beta2Delta = test: as above; settings: at 30 µM
[14] = target: Calcium-activated potassium channel subunit alpha-1 (Homo sapiens) + Leucine-rich repeat-containing protein 26 (Homo sapiens) (UniProt Q12791+Q2I0M4); test: as above; settings: F380Y/Slo1WT/gamma1, at 30 µM
Sequence of Calcium-activated potassium channel subunit alpha-1 (Homo sapiens) + Leucine-rich repeat-containing protein 26 (Homo sapiens) (Q2I0M4 whole entry, looked up, one chain of several): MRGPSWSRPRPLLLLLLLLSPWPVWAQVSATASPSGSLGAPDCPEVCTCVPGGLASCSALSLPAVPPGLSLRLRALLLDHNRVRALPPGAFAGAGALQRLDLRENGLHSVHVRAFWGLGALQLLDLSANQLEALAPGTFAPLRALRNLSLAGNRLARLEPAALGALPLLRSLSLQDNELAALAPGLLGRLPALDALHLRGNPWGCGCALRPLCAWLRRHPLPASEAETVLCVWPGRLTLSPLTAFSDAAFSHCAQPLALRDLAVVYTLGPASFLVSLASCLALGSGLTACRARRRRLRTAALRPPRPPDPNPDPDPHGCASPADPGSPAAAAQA

R275C = test: as above; settings: at 30 µM
R275C/beta1 = test: as above; settings: at 30 µM
R275C/beta2Delta = test: as above; settings: at 30 µM

CC[n+]1c(-c2ccccc2)c2cc(N)ccc2c2ccc(N)cc21
inhibition [1]: 24.8%
score [2]: 0.43
rescue above control [3]: 0
cytochrome c release ratio [4]: 0.84
inhibition of aggregation [5]: 47.5%
glutamate uptake change [6]: 5.78%
aggregation suppression score [7]: 0.0827

Cc1cccc(C)c1NC1=NCCCS1
inhibition [1]: -1.23%
score [2]: 1.34
rescue above control [3]: -0.14
cytochrome c release ratio [4]: 0.7
inhibition of aggregation [5]: 87.3%
glutamate uptake change [6]: -9.68%
aggregation suppression score [7]: 1.27
period change [8]: -0.19 h (inactive)
inhibition [9]: -2% (inactive)
fluorescence ratio (interference) [10]: 1 (inactive)
outcome [11]: inactive

C=C(C)[C@H]1CN[C@H](C(=O)O)[C@H]1CC(=O)O
period change [8]: 0.025 h (inactive)
inhibition [9]: -3% (inactive)
fluorescence ratio (interference) [10]: 1 (inactive)
remaining activity [12]: 116% (inactive)
outcome [11]: inactive

O=[N+]([O-])O[C@H]1CO[C@H]2[C@@H]1OC[C@H]2O[N+](=O)[O-]
inhibition [1]: 15%
score [2]: 1.7
rescue above control [3]: -2.31
cytochrome c release ratio [4]: 0.66
inhibition of aggregation [5]: 83.1%
glutamate uptake change [6]: -15.4%
aggregation suppression score [7]: 1.27

CC(C)[N+](C)(CCC(C(N)=O)(c1ccccc1)c1ccccc1)C(C)C
inhibition [1]: 22%
score [2]: 1.43
rescue above control [3]: -11.8
cytochrome c release ratio [4]: 1.07
inhibition of aggregation [5]: 35.2%
glutamate uptake change [6]: 20%
aggregation suppression score [7]: 1.25

NC(=O)c1cc([N+](=O)[O-])cc([N+](=O)[O-])c1
inhibition [1]: -15.4%
score [2]: 1.47
rescue above control [3]: -6.77
cytochrome c release ratio [4]: 0.54
inhibition of aggregation [5]: 72.4%
glutamate uptake change [6]: -3.86%
aggregation suppression score [7]: 1.47

CCCCCCCCCCCCCCCC[N+](C)(C)C
inhibition [1]: 66.5%
score [2]: 0.03
rescue above control [3]: 0
cytochrome c release ratio [4]: 2.11
inhibition of aggregation [5]: 65.1%
glutamate uptake change [6]: -41.1%
aggregation suppression score [7]: -0.0208

NCC(CC(=O)O)c1ccc(Cl)cc1 (stereo unspecified)
inhibition [1]: -4.56%
score [2]: 1.02
rescue above control [3]: 5.24
cytochrome c release ratio [4]: 0.97
inhibition of aggregation [5]: 63.5%
glutamate uptake change [6]: -15.4%
aggregation suppression score [7]: 1.13
period change [8]: 0.145 h (inactive)
inhibition [9]: -1% (inactive)
fluorescence ratio (interference) [10]: 0.9 (inactive)
outcome [11]: inactive

COc1ccccc1N1CCNCC1
period change [8]: 0.075 h (inactive)
inhibition [9]: -4% (inactive)
fluorescence ratio (interference) [10]: 0.9 (inactive)
outcome [11]: inactive

Clc1ccc(CSC(Cn2ccnc2)c2ccc(Cl)cc2Cl)cc1 (stereo unspecified)
inhibition [1]: 16.4%
score [2]: 0.02
rescue above control [3]: 23
cytochrome c release ratio [4]: 1.53
inhibition of aggregation [5]: 26.4%
glutamate uptake change [6]: 6.86%
aggregation suppression score [7]: 0.000314

CC(=O)Nc1cc([As](=O)(O)O)ccc1O
inhibition [1]: -3.61%
score [2]: 0.97
rescue above control [3]: -5.17
cytochrome c release ratio [4]: 1.06
inhibition of aggregation [5]: 43.7%
glutamate uptake change [6]: -5.59%
aggregation suppression score [7]: 1.35

C[C@H]1C(=O)O[C@@H]2CCN3CC=C(COC(=O)[C@](C)(O)[C@]1(C)O)[C@H]23
inhibition [1]: 11.2%
score [2]: 1.29
rescue above control [3]: 10.3
cytochrome c release ratio [4]: 0.94
inhibition of aggregation [5]: 36.1%
glutamate uptake change [6]: 4%
aggregation suppression score [7]: 1.12

C[C@@H]1CC[C@H]2[C@@H](C)C(=O)O[C@@H]3O[C@@]4(C)CC[C@@H]1[C@]32OO4
remaining activity [12]: 94.3% (inactive)
outcome [13]: inactive

O=c1oc2ccccc2c(O)c1Cc1c(O)c2ccccc2oc1=O
inhibition [1]: 3.41%
score [2]: 0.69
cytochrome c release ratio [4]: 0.7
inhibition of aggregation [5]: 42.1%
glutamate uptake change [6]: -38%
aggregation suppression score [7]: 1.26

Cc1cc(O)ccc1Cl
inhibition [1]: 17.2%
score [2]: 0.98
rescue above control [3]: 2.39
cytochrome c release ratio [4]: 1.22
inhibition of aggregation [5]: 88%
glutamate uptake change [6]: -10.2%
aggregation suppression score [7]: 0.639

CN1CCN(C(=O)O[C@H]2c3nccnc3C(=O)N2c2ccc(Cl)cn2)CC1
outcome [13]: inactive
log fold change Tl+ flux (F380Y): -0.0134 (inactive)
log fold change Tl+ flux (F380Y/beta2Delta): 0.0361 (inactive)
log fold change Tl+ flux [14]: -0.0271 (inactive)
log fold change Tl+ flux (R275C): 0.0376 (inactive)
log fold change Tl+ flux (R275C/beta1): 0.0325 (inactive)
log fold change Tl+ flux (R275C/beta2Delta): 0.0513 (inactive)

CCC(COC(=O)c1cc(OC)c(OC)c(OC)c1)(c1ccccc1)N(C)C (stereo unspecified)
log fold change Tl+ flux (F380Y): -0.284 (active)
log fold change Tl+ flux (F380Y/beta2Delta): -0.21 (active)
log fold change Tl+ flux [14]: -0.141 (active)
log fold change Tl+ flux (R275C): -0.249 (active)
log fold change Tl+ flux (R275C/beta1): -0.324 (active)
log fold change Tl+ flux (R275C/beta2Delta): -0.495 (active)

NC(=O)OCCCc1ccccc1
log fold change Tl+ flux (F380Y): 0.0271 (inactive)
log fold change Tl+ flux (F380Y/beta2Delta): 0.0735 (inactive)
log fold change Tl+ flux [14]: -0.0246 (inactive)
log fold change Tl+ flux (R275C): -0.0501 (inactive)
log fold change Tl+ flux (R275C/beta1): 0.00561 (inactive)
log fold change Tl+ flux (R275C/beta2Delta): 0.00928 (inactive)

NN=C(N)N
period change [8]: -0.015 hour (inactive) and -0.1 hour (inactive)
inhibition [9]: -1% (inactive) and -5% (inactive)
fluorescence ratio (interference) [10]: 1 (inactive) and 0.9 (inactive)
remaining activity [12]: 98% (inactive)
outcome [11]: inactive
